From PubChem BioAssay AID449762 (Southern Research Specialized Biocontainment Screening …, 2010)
In all, about 330,000 compounds went through this assay and about 1,900 (0.58%) were called active. Roughly 4% stayed inconclusive and do not appear here. A selection follows. Entries with a potency or affinity are not part of this list. A number with no mark means an inactive call. Rule as the data show it: inconclusive = inhibition above about 70% without an active follow-up result; inactive = below that.

experiment: M. tuberculosis growth inhibition, HTS (AID 449762);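 also: bacterial growth assessed after seven days of incubation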; conditions: M. tuberculosis H37Rv growth inhibition, 7H9 media; at 25 µM; hits give high values

Point of comparison: O=C(CN(Cc1ccco1)C(=O)CNS(=O)(=O)c1ccccc1)NCc1ccccc1, inhibition 0.41%. Against it:
- COC(=O)c1cc(C(=O)OC)[nH]n1 — lower, -0.31%
- COc1ccccc1NC(=O)N1CCCC1C(=O)NCc1ccccc1Cl (stereo unspecified) — higher, 3.2%
- Cc1ccc(S(=O)(=O)/N=C(\CN2CCOCC2)N2CCOCC2)cc1 — higher, 2.72%
- Cc1ccc(S(=O)(=O)/N=C(\CN2CCCCC2)N2CCOCC2)cc1 — lower, -3.15%
- CC(=O)c1c(C)[nH]c(C(=O)CSc2nc3ccccc3c(=O)n2CCCO)c1C — higher, 10.8%
- O=C(NC1CCOCC1)C1CCC(=O)N(Cc2ccc(Cl)cc2)C1 (stereo unspecified) — lower, -7.32%
- Cc1ccc(C(=O)C2CCOC(C)(C)C2)cc1 (stereo unspecified) — lower, -6.79%
- Cc1ccc(-c2csc(N3CCC[C@@H]3C(=O)NCCn3c(-c4ccncc4)nc4ccccc43)n2)cc1 — higher, 58.4%
- Cc1ccc(-c2csc(NCCn3c(-c4ccncc4)nc4ccccc43)n2)cc1 — lower, -3.83%
- COc1cc2c(cc1OC)CN(C1CCC(C)CC1)CC2 (stereo unspecified) — higher, 8.03%
- CC(C)N=C(NC#N)SCc1ccccc1F — lower, -3.3%
- CCNc1nc(C)nc2c1oc1ccccc12 — higher, 2.03%
- COc1ccc(CCNc2nc(C)nc3c2oc2ccccc23)cc1OC — higher, 2%
- COc1ccccc1NS(=O)(=O)c1cccc(C(=O)NN)c1 — lower, -5.02%
- COc1cc(NC(=O)Cc2ccc([N+](=O)[O-])cc2)c(C(=O)O)cc1OC — higher, 20.1%
- O=C(/C=C/c1cccnc1)c1ccc(O)cc1 — higher, 2.21%
- O=C(/C=C/c1cccnc1)c1ccccc1O — higher, 4.14%
- COc1cc(C(=O)/C=C/c2cccnc2)ccc1O — higher, 52.2%
- CN(C)c1ccc(C(=O)/C=C/c2cccnc2)cc1 — lower, -3.39%
- Cc1ccc2nc(-c3ccc(NC(=O)CCS(=O)(=O)c4ccccc4)cc3)sc2c1 — higher, 1.52%
- Cc1ccc(N2C(=O)C3C4C=CC(CNC(=S)Nc5ccc(Cl)cc5)(O4)C3C2=O)cc1 (stereo unspecified) — higher, 0.99%
- Cc1ccc(NC(=O)Nc2ccc3c(c2)CCC3)c(C)c1 — lower, -10.3%
- Cc1ccc2[nH]c3nc(N/N=C/c4cccc(O)c4)nnc3c2c1 — higher, 3.58%
- O=Nc1ccc(NOC(=O)c2ccccc2)cc1 — higher, 14%
- Cc1ccc(C(=O)ONc2ccc(N=NC(=O)c3ccccc3O)cc2)cc1 — higher, 2.47%
- CCCn1c(C)cc(C(=O)CN2C(=O)c3cccc(N)c3C2=O)c1C — lower, -10%
- COc1ccc(-c2[nH]ncc2N=Nc2ccccc2)cc1 — higher, 8.09%
- Oc1ccc(Cl)cc1N=Nc1ccccc1 — lower, -8.24%
- CCOC(=O)c1[nH]c2ccccc2c1NC(=O)c1ccc(Br)o1 — lower, -1.61%
- CN(C)c1ccc(/C=C/c2cc[n+](C)cc2)cc1 — higher, 7.78%
- CN(C)c1ccc(/C=C/c2cccc[n+]2[O-])cc1 — higher, 1.21%
- Cc1cc(C(=O)OCC(=O)Nc2cccc(F)c2)c(C)n1C1CC1 — the same, 0.41%
- CCN(CC)CCn1c(SCC(=O)Nc2ccc(F)cc2)nc2c(sc3ccccc32)c1=O — higher, 4.95%
- CCN(CC)CCn1c(SCC(=O)NCc2ccccc2)nc2c(sc3ccccc32)c1=O — higher, 6%
- COCCn1c(-c2ccccc2)cc(C(=O)O)c1C — higher, 6.01%
- COc1ccc(CNC(=O)Nc2ccc(C)c(C)c2)cc1 — lower, -5.48%
- CC(=O)NC(=S)Nc1ccc(NC(=O)COc2ccc(Cl)cc2Cl)cc1 — higher, 0.45%
- CC(=O)Nc1ccc(NC(=O)COc2ccc(Cl)cc2Cl)cc1 — lower, -0.58%
- COC(=O)c1ccc(NC(=O)Cn2nc(SC)n(N)c2=S)cc1 — lower, -4.09%
- Cn1nc([N+](=O)[O-])nc1Sc1ccc(Cl)cc1 — lower, 0.18%
- Cc1ccc(Sc2nc([N+](=O)[O-])nn2C)cc1 — higher, 6.48%
- CC(=O)Nc1ccc(CN2CCN(CCc3ccccc3)C(CCO)C2)cc1 (stereo unspecified) — lower, -3.1%
- Cc1ccc(O)c(C=Nc2cc(C)ccc2O)c1 — lower, -4.69%
- CCCCS/C(N)=N/N=C/c1ccccc1O — higher, 1.14%
- COc1ccc(CCNc2nc(-c3ccc(O)cc3)cs2)cc1OC — higher, 3.36%
- C=CCCC(=O)N1CCCC(C(=O)c2cccc(OC)c2)C1 (stereo unspecified) — higher, 5.01%
- OC(CN1CCN(c2ccccc2)CC1)Cn1c2ccccc2c2ccccc21 (stereo unspecified) — higher, 14.7%
- CN1CCN(CC(O)Cn2c3ccccc3c3ccccc32)CC1 (stereo unspecified) — higher, 6.36%
- Cc1noc(C)c1COC(=O)c1ccc2c(c1)S(=O)(=O)c1ccccc1C2=O — lower, -4.63%
- Brc1ccc2c(c1)C(c1cccs1)=NNC(c1cccnc1)=N2 — higher, 1.73%
- NC(=O)CC(NC(=O)Cc1ccc(Br)cc1)c1ccc(N2CCN(c3ccccn3)CC2)c([N+](=O)[O-])c1 (stereo unspecified) — higher, 2.89%
- C[C@H](CO)N1C[C@H](C)[C@@H](CN(C)S(C)(=O)=O)Oc2c(NC(=O)C3CC3)cccc2C1=O — higher, 1.46%
- CC(C)SC1=NC(C)(C)C=C(/C=C/c2ccc(Cl)cc2Cl)N1 — higher, 23.8%
- CCSC1=NC(C)(C)C=C(/C=C/c2ccc(Cl)cc2Cl)N1 — higher, 46.6%
- COc1ccc(C(=O)Nc2cccc([N+](=O)[O-])c2)cc1Br — lower, -1.62%
- COc1nccc(-c2ccc(F)cc2)c1C#N — higher, 6.03%
- COc1ccc2[nH]c3c(Cl)ncnc3c2c1 — lower, -0.24%
- COc1ccc2c(c1)[nH]c1c(C)nccc12 — higher, 34.6%
- COc1ccc(NC(C)C(=O)N/N=C/c2c(O)ccc3ccccc23)cc1 (stereo unspecified) — lower, -2.98%
- CN(C)S(=O)(=O)N1CCCN(S(=O)(=O)N(C)C)CC1 — lower, -7.77%
- CCCCC(=O)Nc1ccc(C)c(S(=O)(=O)N2CCCCCC2)c1 — lower, -1.76%
- Cc1ccc(NC(=O)Cc2ccc(Cl)cc2)cc1S(=O)(=O)N1CCCCCC1 — lower, -4.17%
- Cc1c(NC(=O)CC2NC(=O)NC2=O)c(=O)n(-c2ccccc2)n1C (stereo unspecified) — higher, 4.59%
- Cc1ccc(NC(=O)CSc2nc(N)cc(=O)[nH]2)cc1S(=O)(=O)N1CCCCCC1 — lower, -1.26%
- Cc1ccc(C(=O)NNS(=O)(=O)c2ccccc2[N+](=O)[O-])cc1 — higher, 4.03%
- Cc1ccc(S(=O)(=O)NNC(=O)c2ccc(O)cc2)cc1 — higher, 9.92%
- C#CC[N+]1(C)C2CCC1CC(O)C2 (stereo unspecified) — higher, 6.2%
- COC(=O)/C(=C\c1c(OC)cc(OC)cc1OC)C(=O)c1ccc2c(c1)OCO2 — higher, 17%
- CCN1C(=O)CSc2ccc(C(=O)NCc3ccccc3)cc21 — lower, -4.41%
- CC(=O)n1cc(C=C2C(=O)NC(=O)NC2=O)c2ccccc21 — higher, 6.36%
- CC(=O)O/C(=C\c1cn(C(C)=O)c2ccccc12)C(=O)O — lower, -13.8%
- Cc1oc(-c2ccc(Cl)cc2)nc1CS(=O)CC(=O)NC1CCCC1 (stereo unspecified) — lower, -1.04%
- COc1cccc(N=Nc2c(N)[nH]n3c(=O)cc(-c4ccccc4)nc23)c1 — higher, 54.1%
- Nc1[nH]n2c(=O)cc(-c3ccccc3)nc2c1N=Nc1ccc(S(N)(=O)=O)cc1 — higher, 6.74%
- Cc1ccc(CNc2nc3ccccc3n3cnnc23)cc1 — lower, -11.5%
- CCc1ccc(Nc2oc(C)cc(=O)c2C(C)=O)cc1 — higher, 70%
- C/C(=N\N=C(/N)SC1CC(=O)N(c2cccc(Cl)c2)C1=O)c1cccs1 (stereo unspecified) — higher, 15.1%
- C/C(=N\N=C(/N)SC1CC(=O)N(c2ccccc2)C1=O)c1cccs1 (stereo unspecified) — lower, -5.01%
- O=C(C1CC=CCC1)N1CCC(CO)(Cc2ccc(Cl)cc2)CC1 (stereo unspecified) — higher, 14.7%
- CCCNc1nc(Nc2ccc(C)c(Cl)c2)c2cnn(C)c2n1 — higher, 14.2%
- CCCCNc1nc(Nc2ccc(C)c(Cl)c2)c2cnn(C)c2n1 — higher, 10.1%
- CC(C)(C)/C(Cn1cncn1)=N\OC(=O)Nc1ccc(Cl)cc1 — higher, 11.8%
- CN(Cc1nccs1)C(=O)CC1C(=O)NCCN1Cc1ccc(-c2ccccc2)cc1 (stereo unspecified) — lower, -5.55%
- Cc1nc2cc(C(=O)N3CCC4(CC3)OCCO4)ccc2n1-c1ccc(Br)cc1 — higher, 9.84%
- COC(=O)CSc1nc(N2CCOCC2)c2c(c1C#N)CC(C)(C)OC2 — higher, 4.99%
- CC(C)OC(=O)CSc1nc(N2CCOCC2)c2c(c1C#N)CC(C)(C)OC2 — higher, 35.4%
- Cc1ccc(N(C(=O)Cn2nnc(-c3ccc(F)cc3)n2)C(C(=O)NC(C)(C)C)c2ccncc2)cc1 (stereo unspecified) — higher, 7.5%
- C#Cc1ccc(CN2CCN(Cc3ccsc3)C(CCO)C2)cc1 (stereo unspecified) — lower, -1.98%
- N#CCCN(C(=O)COC(=O)CNC(=O)c1ccc(-c2ccccc2)cc1)c1ccc(F)cc1 — higher, 67.5%
- C/C(=N\NC(N)=S)c1ccccc1 — lower, 0.26%
- CCCCc1ccc(/C(C)=N/NC(=O)C2CCCC2)cc1 — lower, -4.47%
- Cc1ccccc1C(=O)Nc1cccc(N)c1 — lower, -3.59%
- Cc1ccc(S(=O)(=O)NCCCCCC(=O)Nc2c(C)n(C)n(-c3ccccc3)c2=O)cc1 — lower, -4.12%
- CCCCN(C(=O)c1c(C)noc1C)c1c(N)n(CCC)c(=O)[nH]c1=O — lower, -2.29%
- Cc1ccc(/C=C/C(=O)Nc2ccc(S(=O)(=O)Nc3onc(C)c3C)cc2)cc1 — lower, -4.61%
